Measured values taken from the OligoGym collection.

Target: FLG
Experiment: pooled miR-30 sensor sort-seq; sequence = guide strand
Conditions: shRNA
Note: reference of the scale not given here.

Question: Which sensor-assay potency score (higher = more potent) does the source give for TTTGTCTGCTGACACTTCTGGA here?
Answer: Its sensor-assay potency score (higher = more potent) is -0.531.

Question: Which sensor-assay potency score (higher = more potent) does the source give for TTTCTTCTAATAGACTATCAGT here?
Answer: Its sensor-assay potency score (higher = more potent) is -0.739.

Question: AATTGTAACTAACACTTCCGTG was tested. Which sensor-assay potency score (higher = more potent) did it give?
Answer: Its sensor-assay potency score (higher = more potent) is -0.414.

Target: FLNC
Experiment: as above
Conditions: shRNA

Question: How did the sensor-assay potency score (higher = more potent) turn out when TAGAGCTTCAGGTCTCCCTTGC was run?
Answer: Its sensor-assay potency score (higher = more potent) is 0.291.

Question: Which sensor-assay potency score (higher = more potent) does the source give for TAGCTGACAGCACATGAGCCAT here?
Answer: The sensor-assay potency score (higher = more potent) was -1.71.

Question: TTGAGGTGCTCATTGCACCAGC was tested. Which sensor-assay potency score (higher = more potent) did it give?
Answer: Its sensor-assay potency score (higher = more potent) is -0.419.

Question: With TTGAACTTGATGGAGACCTCAT as the sequence, how does the sensor-assay potency score (higher = more potent) read?
Answer: Its sensor-assay potency score (higher = more potent) is -0.144.

Question: How did the sensor-assay potency score (higher = more potent) turn out when TAGGAGACAGCATAGGTGCGAT was run?
Answer: The sensor-assay potency score (higher = more potent) was -0.825.

Question: Which sensor-assay potency score (higher = more potent) does the source give for TAGGCTGACACCAAGCCTGGGT here?
Answer: The sensor-assay potency score (higher = more potent) was -0.0141.

Question: How did the sensor-assay potency score (higher = more potent) turn out when TACTGCACTCGGTAGGTGCCGT was run?
Answer: Its sensor-assay potency score (higher = more potent) is -0.627.

Question: How did the sensor-assay potency score (higher = more potent) turn out when TTGTCTGTCACATAGGTGTCTG was run?
Answer: The sensor-assay potency score (higher = more potent) was -0.552.

Question: Which sensor-assay potency score (higher = more potent) does the source give for TTGATGTCCACCTTGCTTGGGC here?
Answer: Its sensor-assay potency score (higher = more potent) is 0.144.

Question: With TTGACTGCAGTCCACTGTGAAG as the sequence, how does the sensor-assay potency score (higher = more potent) read?
Answer: Its sensor-assay potency score (higher = more potent) is -1.44.

Question: For TTTGATTTTGCTGAGGTCCAGC, which sensor-assay potency score (higher = more potent) is on record?
Answer: The sensor-assay potency score (higher = more potent) was 0.0406.

Question: With TTGAGGTTGAGGTCACAGGTGC as the sequence, how does the sensor-assay potency score (higher = more potent) read?
Answer: The sensor-assay potency score (higher = more potent) was -0.307.

Question: How did the sensor-assay potency score (higher = more potent) turn out when TTACAGGTGATCTCTGCCTTGG was run?
Answer: Its sensor-assay potency score (higher = more potent) is -0.839.

Question: TTGTCAGCAAACTTGATGTTGA was tested. Which sensor-assay potency score (higher = more potent) did it give?
Answer: Its sensor-assay potency score (higher = more potent) is -0.54.

Question: With TAGGTGACTTTGCATGTCCCGT as the sequence, how does the sensor-assay potency score (higher = more potent) read?
Answer: Its sensor-assay potency score (higher = more potent) is -0.929.

Question: How did the sensor-assay potency score (higher = more potent) turn out when TTGACGGTGAAGGTGTCGTTGT was run?
Answer: The sensor-assay potency score (higher = more potent) was -0.371.

Question: How did the sensor-assay potency score (higher = more potent) turn out when TTCAGTGACACGTCCGTGGAGG was run?
Answer: Its sensor-assay potency score (higher = more potent) is -0.25.

Question: TTGTCGGTGATGTTGGGCCGTG was tested. Which sensor-assay potency score (higher = more potent) did it give?
Answer: The sensor-assay potency score (higher = more potent) was -1.35.

Question: Which sensor-assay potency score (higher = more potent) does the source give for TAGGACACAGTGTACGTGCCAT here?
Answer: The sensor-assay potency score (higher = more potent) was -0.557.

Question: With TTGGTGACAATAGTGAAGGTGG as the sequence, how does the sensor-assay potency score (higher = more potent) read?
Answer: The sensor-assay potency score (higher = more potent) was 0.0613.

Question: Which sensor-assay potency score (higher = more potent) does the source give for TGAACTCTGATGACACACCGGT here?
Answer: Its sensor-assay potency score (higher = more potent) is 0.0555.

Question: With TTGATGGTGATGGTGTACCGGC as the sequence, how does the sensor-assay potency score (higher = more potent) read?
Answer: Its sensor-assay potency score (higher = more potent) is -1.25.

Question: How did the sensor-assay potency score (higher = more potent) turn out when TTGAGGTCACAGGTGCTGCCGA was run?
Answer: Its sensor-assay potency score (higher = more potent) is -0.595.

Question: With TGAGCCATCACCATTGTCCTGG as the sequence, how does the sensor-assay potency score (higher = more potent) read?
Answer: Its sensor-assay potency score (higher = more potent) is 0.0505.
